Laboratory results taken from PubChem BioAssay (NCATS).
Results filed as inconclusive are left out. Calls of active or inactive are those of the source. Unless noted, the call rests on the fitted dose curve; in most records, active means well fitted curve in the direction sought with a large enough effect; inconclusive means small, poorly fitted or top-dose-only effect, or another doubt; inactive means no such curve, though single readings can be large; an effect the other way counts as inactive or inconclusive.

Tests used:
[1] = Cytotoxicity counterscreen for inhibitors of SARS-CoV-2 cell entry (AID 1645845; calls by dose curve; further: nearly all actives have a fitted effect of over 50% in size; further: potency means the concentration at half of the fitted maximal effect)
Procedure, shortened: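 Counterscreen run in the same HEK293-ACE2 line as the pseudotyped-particle entry assay, without particles. Viability after 48 h at 37 C was read as ATP luminescence, scaled between cell-containing and cell-free wells.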

[2] = Primary qHTS to identify inhibitors of SARS-CoV-2 cell entry (AID 1645846; calls by dose curve; further: nearly all actives have a fitted effect of over 45% in size); conditions: activity change, negative = inhibition: at 57.1 µM (top of the series) unless noted
Procedure, shortened: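 Data are normalized to wells receiving SARS-CoV-2-S pseudoparticles and those given bald particles. Entry signal was luciferase luminescence in stable hACE2 Expi293F cells, 48 hr post-infection, after 1 hr compound pretreatment.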

[3] = tested on: CRL-7250; assay: qHTS assay to identify novel small-molecules to repurpose for Merkel cell carcinoma treatment (AID 1296009); conditions: MCC and control cell lines, CellTiter-Glo viability, 72 h; series mostly up to 92 µM; further: nearly all actives have a fitted effect of over 60% in size
Procedure, shortened: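 Dose-response viability screen; 72 hr exposure at 37 degree celsius; CellTiter-Glo added, 10 min room temperature, luminescence read; RLUs scaled between no-cell and DMSO wells.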

[4] = tested on: Zika virus NS2B-NS3 protease (linked construct); assay: Primary screen NINDS Rhodamine qHTS for Zika virus inhibitors (AID 1347160); further: nearly all actives have a fitted effect of over 55% in size
Procedure, shortened: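 Single-chain NS2B-NS3 protease, 25 nM, pH 8.0; compounds preincubated 15 min. Activity: Rhodamine110 release from 1.5 microM substrate over 15 min, room temperature, data fitted to 4-parameter Hill.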

[5] = molecular target: Calcium and integrin-binding protein 1 (Homo sapiens) (UniProt Q99828); assay: Primary qHTS for Identification of Calcium Integrin Binding Protein 1 (CIB1) Competitor (AID 1508620);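 further: GST tagged CIB1 binding a fluorescein labelled alphaIIb integrin peptide tracer; top concentration of the series differs between compounds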
Calcium and integrin-binding protein 1 (Homo sapiens), sequence (Q99828 whole entry, looked up): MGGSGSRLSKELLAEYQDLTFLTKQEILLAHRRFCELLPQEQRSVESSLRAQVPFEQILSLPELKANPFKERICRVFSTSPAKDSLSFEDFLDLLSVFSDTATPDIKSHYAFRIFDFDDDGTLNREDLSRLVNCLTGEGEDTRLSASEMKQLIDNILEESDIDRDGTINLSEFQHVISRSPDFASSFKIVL
Procedure, shortened: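 Fluorescence polarization competition: GST-tagged CIB1 (1 uM final) preincubated with compound 15 min at room temperature, then FITC-labelled alphaIIb peptide (100 nM final) added. After 15 min at room temperature, polarization read at Ex 480/Em 540.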

[6] = molecular target: Cytochrome P450 2D6 (Homo sapiens) (UniProt P10635); assay: Cytochrome P450 family 2 subfamily D member 6 (CYP2D6) small molecule antagonists: luciferase biochemical (cell-free) qHTS assay (AID 1645840; active means well fitted curve in the direction sought with a large enough effect in the repeat runs; an effect the other way counts as inactive or inconclusive; further: potency means the concentration at half of the fitted maximal effect; nearly all actives have a fitted effect of over 55% in size)
Cytochrome P450 2D6 (Homo sapiens), sequence (P10635 whole entry, looked up): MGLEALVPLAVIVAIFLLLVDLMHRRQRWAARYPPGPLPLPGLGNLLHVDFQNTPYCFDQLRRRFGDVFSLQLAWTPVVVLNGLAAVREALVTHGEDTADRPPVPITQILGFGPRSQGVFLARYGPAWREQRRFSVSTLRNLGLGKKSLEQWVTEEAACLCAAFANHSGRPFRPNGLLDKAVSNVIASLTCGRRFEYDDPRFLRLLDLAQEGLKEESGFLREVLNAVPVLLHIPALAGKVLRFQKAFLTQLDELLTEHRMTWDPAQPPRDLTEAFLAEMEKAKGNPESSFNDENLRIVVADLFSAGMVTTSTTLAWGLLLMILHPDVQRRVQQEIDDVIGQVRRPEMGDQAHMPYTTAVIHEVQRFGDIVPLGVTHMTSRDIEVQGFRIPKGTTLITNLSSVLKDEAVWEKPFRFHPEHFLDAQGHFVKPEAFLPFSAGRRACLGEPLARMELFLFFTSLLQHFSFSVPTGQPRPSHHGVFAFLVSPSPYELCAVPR
Procedure, shortened: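 P450-Glo CYP2D6 system: proluciferin substrate converted by enzyme to luciferin, read by luminescence proportional to activity. Enzyme-substrate mix with compound 10 min at room temperature, then NADPH regeneration 1 h before detection reagent.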

[7] = molecular target: Cytochrome P450 2C9 (Homo sapiens) (UniProt P11712); assay: Cytochrome P450 family 2 subfamily C member 9 (CYP2C9) small molecule antagonists: luciferase biochemical (cell-free) qHTS assay (AID 1645842; active means well fitted curve in the direction sought with a large enough effect in the repeat runs; an effect the other way counts as inactive or inconclusive; further: nearly all actives have a fitted effect of over 55% in size)
Cytochrome P450 2C9 (Homo sapiens), sequence (P11712 whole entry, looked up): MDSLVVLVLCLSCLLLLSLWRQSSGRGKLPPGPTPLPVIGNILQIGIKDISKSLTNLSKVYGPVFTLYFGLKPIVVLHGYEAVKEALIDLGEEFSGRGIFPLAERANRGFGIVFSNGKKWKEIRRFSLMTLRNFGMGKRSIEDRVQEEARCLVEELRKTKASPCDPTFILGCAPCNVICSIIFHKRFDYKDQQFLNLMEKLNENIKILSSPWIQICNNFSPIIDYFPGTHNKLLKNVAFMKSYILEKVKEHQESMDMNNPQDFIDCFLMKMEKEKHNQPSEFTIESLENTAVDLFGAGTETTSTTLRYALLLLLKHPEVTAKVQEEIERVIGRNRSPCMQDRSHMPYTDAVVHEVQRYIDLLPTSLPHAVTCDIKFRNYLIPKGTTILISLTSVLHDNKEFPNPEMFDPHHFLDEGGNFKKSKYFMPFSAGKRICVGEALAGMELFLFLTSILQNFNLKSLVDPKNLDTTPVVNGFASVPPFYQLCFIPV
Procedure, shortened: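 P450-Glo CYP2C9 system: proluciferin substrate with enzyme in mix containing 0.4% BSA, 10 min at room temperature, then NADPH regeneration solution added and incubated 1 h at 37C. Detection reagent stopped reaction; luminescence read after 20 min as RLU.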

[8] = molecular target: Glutathione peroxidase 1 (Homo sapiens) (UniProt P07203); assay: Primary qHTS Assay for Inhibitors of Recombinant Selenoprotein Glutathione Peroxidase 1 (GPX1) (AID 1845191); further: nearly all actives have a fitted effect of over 65% in size
Glutathione peroxidase 1 (Homo sapiens), sequence (P07203 whole entry, looked up): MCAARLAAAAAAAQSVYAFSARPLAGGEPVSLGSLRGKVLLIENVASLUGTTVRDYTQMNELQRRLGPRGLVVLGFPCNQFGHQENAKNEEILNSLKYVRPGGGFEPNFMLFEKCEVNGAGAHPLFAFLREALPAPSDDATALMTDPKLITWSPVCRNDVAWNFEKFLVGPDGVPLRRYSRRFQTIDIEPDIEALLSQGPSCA
Procedure, shortened: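 GR-coupled readout: NADPH consumption tracked by fluorescence, ex 340/em 450 nm, at t=0 and after 15 min at RT. Final mix 10 nM GPX1, 1 mM GSH, 0.5 mM CHP, 0.5 mM NADPH, 100 nM GR, 0.01% BSA, following 30 min enzyme–compound preincubation.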

[9] = molecular target: Phospholipid hydroperoxide glutathione peroxidase GPX4 (Homo sapiens) (UniProt P36969); assay: Primary qHTS Assay for Inhibitors of Recombinant Selenoprotein Glutathione Peroxidase 4 (GPX4) (AID 1845192); further: nearly all actives have a fitted effect of over 65% in size
Phospholipid hydroperoxide glutathione peroxidase GPX4 (Homo sapiens), sequence (P36969 whole entry, looked up): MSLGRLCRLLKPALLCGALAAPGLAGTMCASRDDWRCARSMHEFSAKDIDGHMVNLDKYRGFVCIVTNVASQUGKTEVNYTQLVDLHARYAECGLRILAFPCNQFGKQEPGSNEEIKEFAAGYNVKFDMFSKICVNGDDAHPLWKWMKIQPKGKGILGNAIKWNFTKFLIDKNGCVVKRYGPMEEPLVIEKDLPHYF
Procedure, shortened: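 Steps: GPX4 plus compound, 30 min RT; add GR/GSH/NADPH master mix; start with cumene hydroperoxide; read 340/450 nm fluorescence at 0 and 15 min. Finals were 200 nM GPX4, 1 mM GSH, 0.5 mM CHP, 0.5 mM NADPH, 100 nM GR.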

[10] = molecular target: Luciferin 4-monooxygenase (Photinus pyralis) (UniProt P08659); assay: Primary firefly luciferase (FLuc) qHTS assay for identification of artifact compounds. (AID 1845220); conditions: outcome: dose series up to 54.1 µM unless noted; further: nearly all actives have a fitted effect of over 60% in size
Procedure, shortened: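 D-luciferin and ATP (10 uM each, final) in Tris acetate buffer pH 7.6 were incubated with compounds for 15 min at room temperature. The reaction was started with 10 nM Photinus pyralis luciferase and luminescence read after 5 min. Percent inhibition was fitted to a 4-parameter Hill equation.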

[11] = Primary fluorescence-based thiol-reactive (MSTI) qHTS assay for identification of artifact compounds. (AID 1845221);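 further: thiol-reactive compounds lower the probe fluorescence signal; nearly all actives have a fitted effect of over 65% in size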
Procedure, shortened: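 Thiol-reactive compounds detected by quenching of 4 uM MSTI fluorescence (525/598 nm) after 1 h room-temperature dark incubation in PBS pH 7.4, 2% DMSO. qHTS titration; percent inhibition Hill-fitted against Acetyl-MSTI/MSTI controls.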

[12] = tested on: Nanoluciferase (engineered Oplophorus gracilirostris luciferase); assay: Primary Nanoluciferase (NLuc) qHTS assay for identification of artifact compounds. (AID 1845222)
Procedure, shortened: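 Diluted conditioned medium from NLuc-expressing S16 cells treated with compounds for 15 min at room temperature, then Nano-Glo substrate added; luminescence read after 5 min. Percent inhibition versus no-enzyme and DMSO controls fitted to 4-parameter Hill equation.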

[13] = Primary redox qHTS assay for identification of artifact compounds. (AID 1845223)
Procedure, shortened: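 Redox-cycling detection via DTT (250 uM final) oxidation coupled to Amplex Red (25 uM)/HRP (250 mU/mL) in HBSS. 15 min preincubation plus 30 min after DTT, room temperature. Ex/Em 525/598 nm; 4-parameter Hill fit against DMSO and 10 uM DA3003.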

[14] = tested on: C33A; assay: Primary qHTS to identify gynecologic anti-cancer compounds using libraries of approved drugs and bioactive compounds (AID 1345084); conditions: Gynecologic cancer cell panel viability, ATPlite luminescence, 48 h; series mostly up to 57.5 µM; further: nearly all actives have a fitted effect of over 55% in size
Procedure, shortened: (§1)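 Five-point cytotoxicity, 48 h drug exposure at 37 C, 5% CO2, on cells seeded 16 h beforehand. ATP content read by ATPlite luminescence.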

[15] = tested on: CAOV3; assay: as above; conditions: Gynecologic cancer cell panel viability, ATPlite luminescence, 48 h; series mostly up to 57.5 µM
Procedure, shortened: as §1

[16] = tested on: CASKI; assay: as above; conditions: Gynecologic cancer cell panel viability, ATPlite luminescence, 48 h; series mostly up to 57.5 µM
Procedure, shortened: as §1

[17] = tested on: Es-2; assay: as above; conditions: Gynecologic cancer cell panel viability, ATPlite luminescence, 48 h; series mostly up to 57.5 µM
Procedure, shortened: as §1

[18] = tested on: Hek293T; assay: as above; conditions: Gynecologic cancer cell panel viability, ATPlite luminescence, 48 h, control line for the selectivity index; series mostly up to 57.5 µM
Procedure, shortened: as §1

[19] = tested on: JEG-3; assay: as above; conditions: Gynecologic cancer cell panel viability, ATPlite luminescence, 48 h; series mostly up to 57.5 µM
Procedure, shortened: as §1

[20] = tested on: OV90; assay: as above; conditions: Gynecologic cancer cell panel viability, ATPlite luminescence, 48 h; series mostly up to 57.5 µM
Procedure, shortened: as §1

[21] = tested on: PA-1; assay: as above; conditions: Gynecologic cancer cell panel viability, ATPlite luminescence, 48 h; series mostly up to 57.5 µM
Procedure, shortened: as §1

[22] = tested on: SKOV3; assay: as above; conditions: Gynecologic cancer cell panel viability, ATPlite luminescence, 48 h; series mostly up to 57.5 µM
Procedure, shortened: as §1

[23] = tested on: Tov-21-G; assay: as above; conditions: Gynecologic cancer cell panel viability, ATPlite luminescence, 48 h; series mostly up to 57.5 µM
Procedure, shortened: as §1

[24] = tested on: Tov112D; assay: as above; conditions: Gynecologic cancer cell panel viability, ATPlite luminescence, 48 h; series mostly up to 57.5 µM
Procedure, shortened: as §1

[25] = molecular target: Alpha-galactosidase (Coffea arabica) (UniProt Q42656); assay: Counterscreen for Glucocerebrosidase Inhibitors: qHTS Assay for Coffee Bean alpha-Galactosidase at pH 4.5 (AID 957)
Alpha-galactosidase (Coffea arabica), sequence (Q42656 whole entry, looked up): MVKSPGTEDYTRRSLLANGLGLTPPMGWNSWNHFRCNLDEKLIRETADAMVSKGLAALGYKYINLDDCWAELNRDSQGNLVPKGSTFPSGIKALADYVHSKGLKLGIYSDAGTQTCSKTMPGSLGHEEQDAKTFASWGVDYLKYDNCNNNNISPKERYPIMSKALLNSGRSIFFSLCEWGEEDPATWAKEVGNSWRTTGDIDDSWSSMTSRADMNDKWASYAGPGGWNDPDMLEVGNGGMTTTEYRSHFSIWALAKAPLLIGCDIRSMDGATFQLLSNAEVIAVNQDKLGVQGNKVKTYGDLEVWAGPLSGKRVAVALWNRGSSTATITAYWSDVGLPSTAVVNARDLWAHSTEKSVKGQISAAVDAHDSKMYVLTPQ
Procedure, shortened: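 Enzyme is added first (2 nM final), then compounds titrated from 0.7 nM to 77 uM, then 80 uM 4-methylumbelliferyl alpha-D-galactopyranoside; after 20 min at room temperature a pH 10 NaOH/glycine stop precedes fluorescence reading at 365/440 nm.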

[26] = molecular target: Alpha-galactosidase (Coffea arabica) (UniProt Q42656); assay: Counterscreen for Glucocerebrosidase Inhibitors: qHTS Assay for Coffee Bean alpha-Galactosidase at pH 5.9 (AID 998)
Procedure, shortened: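 Enzyme 2 nM + cpd (0.7 nM–77 uM titration) + 4-MU-alpha-Gal 80 uM, pH 5.9 citrate/Tween-20, RT 20 min, NaOH/glycine stop pH 10, fluor 365/440. Normalized to no-enzyme and full-activity controls; Hill-fit AC50.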

[27] = Validation screen for inhibitors of Lassa infection (AID 463096; calls by dose curve)
[28] = Inducers of the Endoplasmic Reticulum Stress Response (ERSR) in human glioma: Validation (AID 504836)
Procedure, shortened: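 Stably transfected U87-MG glioma cells carrying a GRP78-based luciferase sensor; 16 h compound incubation. Luminescence end-point read 10 min after Bright-Glo addition at room temperature.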

[29] = tested on: astro; assay: Drug repurposing screens with cells derived from glioblastoma tumor samples (AID 1345199); conditions: viability, ATP luminescence, 48 h; series mostly up to 45.9 µM; further: nearly all actives have a fitted effect of over 40% in size
Procedure, shortened: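 Primary testing used CD133+ neurospheres from four GBM patients, seven concentrations, 48 h exposure and ATP-based viability; confirmation added three slower-growing patient lines.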

[30] = P-glycoprotein substrates identified in KB-8-5-11 adenocarcinoma cell line, qHTS therapeutic library screen (AID 1346987); further: nearly all actives have a fitted effect of over 65% in size
Procedure, shortened: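 Luminescence from CellTiter-Glo, read 5 min after addition, quantified survival of KB-8-5-11 (P-gp-overexpressing) cells exposed to compounds for 72 h. AC50 was derived from concentration-response curves.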

[31] = tested on: Zika virus NS2B-NS3 protease (unlinked complex); assay: Primary screen GU Rhodamine qHTS for Zika virus inhibitors: Unlinked NS2B-NS3 protease assay (AID 1347159); further: nearly all actives have a fitted effect of over 60% in size
Procedure, shortened: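 Unlinked NS2B/NS3, 25 nM; Rhod110 peptide, 1.5 microM; compounds, up to 114 microM. Reaction run 15 min at RT in 10 mM Tris-HCl pH 8.0, 0.01% Tween 20; kinetic fluorescence change fitted with a 4-parameter Hill model.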

[32] = Primary qHTS for inhibitors of nuclear receptor binding SET domain protein 2 (NSD2) in an isogenic RCH-ACV NSD2 p.E1099K mutant (9B) (AID 1645876); further: potency means the concentration at half of the fitted maximal effect; nearly all actives have a fitted effect of over 70% in size

CCC(CC)CC1(C(=O)Nc2ccccc2SC(=O)C(C)C)CCCCC1
-15.2%: activity change, negative = inhibition [2]
inactive: Potency [1] | Potency [3]

FC(F)(F)c1ccc(N2CCNCC2)nc1Cl
active: Potency [6] 15.1 µM
inactive: Potency [4] | Potency [5] | Potency [7] | Potency [8] | Potency [9] | outcome [10] | Potency [11] | Potency [12] | Potency [13] | Potency [14] | Potency [15] | Potency [16] | Potency [17] | Potency [18] | Potency [19] | Potency [20] | Potency [21] | Potency [22] | Potency [23] | Potency [24]

CS(=O)(=O)c1ccc(Oc2cc(F)cc(C#N)c2)c2c1[C@H](O)C(F)(F)C2
inactive: Potency [1] | Potency [2] | Potency [3]

CO[C@@H]1COCC[C@@H]1N[C@@H]1CC[C@@](C(=O)N2CCc3ncc(C(F)(F)F)cc3C2)(C(C)C)C1
inactive: Potency [1] | Potency [2] | Potency [3]

O=C(CCc1ccc(O)cc1)c1c(O)cc(O)cc1O
-19.9%: activity change, negative = inhibition [2]
inactive: outcome [25] | outcome [26] | Potency [27] | outcome [28] | Potency [1] | Potency [3]

Cc1cccc(-c2[nH]c(CNc3ccccc3F)nc2-c2ccc3ncnn3c2)n1
inactive: Potency [3]
-32.1%: activity change, negative = inhibition [2]

C[C@]12CCC(=O)C[C@@H]1CC[C@@H]1[C@@H]2CC[C@@]2(C)[C@H]1CC[C@]2(C)O
inactive: Potency [29]

CC1=CC2/C=C(\C)CCC(O)C(O)C(O)CC(=O)C23C(=O)NC(CC(C)C)C3C1C (stereo not drawn)
inactive: Potency [30] | Potency [31] | Potency [4] | Potency [5] | Potency [9] | outcome [10] inactive [at 25.7 µM] | Potency [11] | Potency [12] | Potency [19]
active: Potency [32] 4.47 µM

Cn1nccc1Nc1nccc(-c2ccn([C@H](CO)c3ccc(Cl)c(F)c3)c(=O)c2)n1
inactive: Potency [3]
active: Potency [1] 11.2 µM

COc1ccc2cc(OCC3(C(=O)O)CN(C(=O)c4ccc(F)cc4)C3)ccc2c1
inactive: Potency [1] | Potency [3]
-2.33%: activity change, negative = inhibition [2]

NC1CCC(N[C@@H]2C[C@H]2c2ccccc2)CC1 (stereo partly drawn)
-44.4%: activity change, negative = inhibition [2]
inactive: Potency [1] | Potency [3]
